Sampled rows, rich in hits. Any-hit rate of the full collection: about 4.6%.
tim10-1 inh: growth inhibitors of tim10-1 mutant yeast, primary screen, luminescence, uHTS; S. cerevisiae tim10-1 ts strain growth, BacTiter-Glo, 24 h; hit rate 2.2% among 330,000; inhibition, % at 20 µM; AID 463190, 2010;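 active = inhibition of at least 40%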;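 note: mutant grown at 25 °C; 0% = DMSO wells with yeast and 100% = wells holding no yeast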
SKKanGAS inh: S. pyogenes SKKanGAS growth inhibitors in kanamycin, primary screen, streptokinase expression inhibitor project, SKKanGAS strain, BacTiter-Glo luminescence | hit rate 1.3% among 300,000 | inhibition, % at 7.5 µM | AID 1662, 2009 | 6 h;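 active = mean replicate score, as percent of positive control median, at least 50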;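 note: strain carries kanamycin resistance gene driven by streptokinase promoter and grows in 40 µg/ml kanamycin; loss of luminescence reflects streptokinase promoter inhibition or plain growth inhibition; 0% = median of DMSO wells and 100% = positive control at its reference dose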
tim23-1 inh: growth inhibitors of tim23-1 mutant yeast, primary screen, luminescence, uHTS; AID 463212, 2010; hit rate 1.3% among 330,000; S. cerevisiae tim23-1 growth, BacTiter-Glo luminescence, 24 h; inhibition, % at 20 µM;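 active = growth inhibition of the mutant yeast at or above 50%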;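 note: temperature-sensitive mutant grown at 25 °C; plate controls were DMSO-treated mutant yeast for no effect and medium wells lacking yeast for full effect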
TIM10 inh: growth inhibitors of isogenic TIM10 control yeast, primary screen, counter-screen for tim10-1 yeast inhibitor project, luminescence, uHTS. S. cerevisiae TIM10 strain growth, BacTiter-Glo luminescence, 24 h. inhibition, % at 10 µM. hit rate 1.4% among 330,000. AID 463195, 2010;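 active = inhibition of 40% or more at the single tested concentration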;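 note: wild-type TIM10 isogenic control strain grown at permissive 25 °C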
NLRP3 yeast inh: NALP3 inflammasome inhibitors in reconstituted yeast, primary screen, luminescence, uHTS. AID 2825, 2010. inhibition, % at 10 µM. Yeast reconstituted NLRP3/ASC/caspase-1, beta-gal luminescence, 24 h. hit rate 0.39% among 330,000;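 active = inhibition of 50% or more; inactive = inhibition below 50%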;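 note: plate controls were induced DMSO wells for no effect and uninduced yeast grown without galactose for full effect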
tim10-1 conf: growth inhibitors of tim10-1 mutant yeast, confirmation, single concentration, luminescence, S. cerevisiae; S. cerevisiae tim10-1 ts strain growth, BacTiter-Glo, 24 h; hit rate 56% among 7,400; shares compounds with tim10-1 inh; inhibition, % at 20 µM;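 active = inhibition of yeast growth at or above a set limit in either of two repeat tests at 20 µM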;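 note: tim10-1 mutant grown at permissive 25 °C to find synthetic lethal compounds; 0% = DMSO yeast wells and 100% = medium wells without yeast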
tim10 confirm: growth inhibitors of wild-type TIM10 yeast, confirmation, counter-screen for tim10-1 synthetic lethality project, single concentration, luminescence, S. cerevisiae; AID 463215, 2010; hit rate 63% among 4,600; S. cerevisiae tim10 strain growth, BacTiter-Glo luminescence, 24 h; inhibition, % at 10 µM; shares compounds with TIM10 inh;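 active = inhibition of yeast growth at or above a set limit in either of two replicates at 10 µM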;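 note: this counterscreen used the strain with wild-type TIM10; 0% = yeast with DMSO and 100% = medium wells lacking yeast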
Starred values were filed as active, the others as inactive; nt = no result shown.

SMILES	tim10-1 inh	SKKanGAS inh	tim23-1 inh	TIM10 inh	NLRP3 yeast inh	tim10-1 conf	tim10 confirm
O=C(CCCc1ccccc1)NCCc1ccc(F)cc1	-1	2	3	-3	24	nt	nt
Cc1ccc(/C(N)=N/OC(=O)c2ccco2)cc1	46*	-2	38	52*	13	34*	37*
Cc1cccc(OCCNc2cc(N3CCN(C)CC3)ccc2[N+](=O)[O-])c1	29	-2	24	20	42	nt	nt
COCCCn1c(=O)c2ccccc2n(Cc2cc(C(=O)OC)ccc2OC)c1=O	5	-3	24	9	14	nt	nt
O=C(CCN1CCOCC1)NNC(=O)c1ccc([N+](=O)[O-])cc1[N+](=O)[O-]	4	nt	10	-8	7	nt	nt
NS(=O)(=O)c1ccc(CCNC(=O)COC(=O)CCc2c[nH]c3ccccc23)cc1	11	nt	-3	-8	20	nt	nt
Cc1cccc(OCCC(=O)NNC(=O)c2ccoc2C)c1	-11	nt	-6	0	11	nt	nt
CCOC(=O)N1CCN(c2ncnc3c2oc2nc(C(C)C)c4c(c23)CCC4)CC1	44*	-1	41	46*	15	34*	37*
COC(=O)CCCn1c(C)cc(C(=O)CCl)c1C	45*	-10	36	42*	-77	37*	36*
CC(C)(C)C(=O)/C(C#N)=C/c1cccs1	-10	-5	18	-24	19	nt	nt
N#Cc1c(Cl)c(Cl)c2nnc(-c3ccc(Br)cc3)n2c1Cl	46*	13	42	58*	6	28	15
Cc1ccccc1NS(=O)(=O)c1csc(C(N)=O)c1	8	-2	7	-1	12	nt	nt
COc1ccc(-c2nc(C)ncc2-c2ccc(Cl)cc2)c(O)c1	27	-1	22	0	9	nt	nt
COc1ccc(NC(=S)N(Cc2ccc(N(C)C)cc2)Cc2ccco2)cc1	36	-1	37	37	-1	nt	nt
Clc1ccc(CN2CCc3c([nH]c4ccccc34)C2)cc1Cl	75*	19	42	41*	19	75*	58*
CC(C)NC(=S)N/N=C/c1ccc(C(C)(C)C)cc1	41*	-8	37	44*	-15	8	45*
Cc1cc(NC(=O)COc2ccccc2)n(-c2ccccc2)n1	26	2	20	27	10	nt	nt
COCCCNC(=O)c1ccc2c3c(onc13)-c1ccccc1C2=O	53*	9	44	43*	38	42*	41*
CC(C)(C)c1ccccc1NC(=S)NC1CCCCC1	43*	-1	37	45*	28	20	32*
S=C(Nc1ccc(Oc2ccccc2)cc1)Nc1cccnc1	16	-7	14	14	23	nt	nt
Cc1cc(C)n(S(=O)(=O)/C=C/c2ccccc2)n1	50*	4	28	44*	18	42*	42*
COc1cc(C(=O)OC(C)C(=O)NC2CCCCC2C)c([N+](=O)[O-])cc1OC (configuration not stated)	19	-16	17	4	-4	nt	nt
CCc1ccc2nc(N(CCCN(C)C)C(=O)c3ccc(S(=O)(=O)N4CCc5ccccc5C4)cc3)sc2c1	31	19	16	28	12	nt	nt
CCn1nc(C)c(CNC(=O)c2cc(COc3ccc(F)cc3Cl)on2)c1C	22	-6	11	21	0	nt	nt
Cc1cc(NC(=O)c2ccccc2)cc(NC(=O)c2ccccc2)c1C	2	-2	2	0	18	nt	nt
SMILES	tim10-1 inh	SKKanGAS inh	tim23-1 inh	TIM10 inh	NLRP3 yeast inh	tim10-1 conf	tim10 confirm
O=C(CCS(=O)(=O)c1ccccc1)N(CCCN1CCOCC1)c1nc2ccccc2s1	48*	-2	42	53*	49	31	64*
Cc1cc(C)c(C)c(S(=O)(=O)NCC(=O)Nc2ccc(F)cc2)c1C	18	-4	22	5	-3	nt	nt
CCOC(=O)c1ccc(N=c2sc(C(=O)OC)cc(=O)n2-c2ccc(C(=O)OCC)cc2)cc1	15	2	20	24	9	nt	nt
CN1/C(=C\C(=O)Nc2cccc(Cl)c2)C(C)(C)c2ccccc21	40*	7	47	41*	15	34*	43*
COc1ccc(/C=N/Nc2nc(-c3cccnc3)nc3ccccc23)cc1OC	26	2	42	17	-7	nt	nt
N/C(=N\OC(=O)CCCc1ccccc1)c1ccccc1	45*	10	35	35	13	44*	nt
O=C(NC1CCN(C(=O)Nc2ccc(F)cc2)CC1)c1ccccc1F	-14	1	-14	-6	11	nt	nt
CC(C)c1ccc(C(CC(=O)O)NC(=O)c2cccs2)cc1 (configuration not stated)	10	-5	7	-6	-2	nt	nt
Cc1cccc(C)c1N=Cc1c(O)n(-c2nccs2)c(=O)c2ccccc12	46*	-5	48	55*	17	41*	-3
CCCn1c(N)c(C(=O)COC(=O)CCNS(=O)(=O)c2ccccc2F)c(=O)[nH]c1=O	-3	-16	-11	-8	-4	nt	nt
Oc1ccccc1-c1nc(NCC2CCCO2)c2ccccc2n1 (configuration not stated)	56*	3	31	61*	17	40*	27
Cc1ccc(OCCNc2cc(N3CCN(CCO)CC3)ccc2[N+](=O)[O-])cc1C	43*	3	35	17	16	23	nt
CCCCCN(C(=O)CCC(=O)OCc1ccc(C(C)C)cc1)c1c(N)n(CCCC)c(=O)[nH]c1=O	6	8	-6	5	3	nt	nt
COc1ccccc1-c1cc(-c2cc(Cl)ccc2O)n[nH]1	20	14	17	11	-12	nt	nt
COc1ccccc1OCC(=O)Nc1cc2c(cc1C(=O)O)OCCCO2	-2	-4	11	1	14	nt	nt
CSCC[C@H](NC(=O)C(C)Oc1ccc(Cl)cc1)c1nc2ccccc2[nH]1 (some centres not stated)	17	7	18	26	-4	nt	nt
Cc1ccc(NC(=O)CN2CCCN(S(=O)(=O)c3ccc(Br)s3)CC2)cc1	44*	-3	37	42*	7	32*	29
Cc1nc(Nc2ccccc2)sc1-c1ccccc1	54*	-16	49	63*	18	54*	-32
O=C(Nc1cc(F)ccc1F)N1CCN(c2ccnc3cc(Cl)ccc23)CC1	22	-3	21	11	33	nt	nt
COc1ccc(CN2CCN(C3CCC3)CC2CCO)c(F)c1 (configuration not stated)	-9	-2	-18	-4	17	nt	nt

High-throughput results: PubChem BioAssay, several laboratories
